According to PubChem BioAssay (NCATS):
Results filed as inconclusive are left out. Activity calls are given as the source filed them. Calls follow the shape of the dose curve; as a rule, active = well fitted inhibition curve with a large enough effect; inconclusive = small, poorly fitted or top-dose-only effect; inactive = flat fitted curve, though single readings scatter.

Assays:
Test in all cases: qHTS profiling for inhibitors of Plasmodium falciparum proliferation (AID 504749); also: nearly all actives have a fitted effect of over 60% in size
Details in all cases: P. falciparum in erythrocytes, SYBR Green DNA, 72 h; series mostly up to 28.7 µM
AA1029 = tested on: AA1029
Method in brief: (§1)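 P. falciparum-infected erythrocytes (0.3% parasitemia, 2.5% hematocrit) incubated with compound 72 h at 37 C, 5% CO2. Parasite DNA detected by SYBR Green after lysis, overnight at room temperature; normalised to 0.29 uM artemisinin and DMSO.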

C2A = tested on: C2A
Method in brief: as §1

CP211 = tested on: CP211
Method in brief: as §1

CP215 = tested on: CP215
Method in brief: as §1

CP217 = tested on: CP217
Method in brief: as §1

CP250 = tested on: CP250
Method in brief: as §1

CP252 = tested on: CP252
Method in brief: as §1

CP256 = tested on: CP256
Method in brief: as §1

CP260 = tested on: CP260
Method in brief: as §1

CP315 = tested on: CP315
Method in brief: as §1

CP325 = tested on: CP325
Method in brief: as §1

CP329 = tested on: CP329
Method in brief: as §1

DIV14 = tested on: DIV14
Method in brief: as §1

DIV17 = tested on: DIV17
Method in brief: as §1

FAB9 = tested on: FAB9
Method in brief: as §1

N140 = tested on: N140
Method in brief: as §1

P93_24 = tested on: P93_24
Method in brief: as §1

PC15 = tested on: PC15
Method in brief: as §1

SC27B = tested on: SC27B
Method in brief: as §1

TAB165 = tested on: TAB165
Method in brief: as §1

Measured: Potency

CC(/C=C1\SC(=S)N(CC(=O)O)C1=O)=C\c1ccccc1
inactive: all assays above
